This is an account of results in PubChem BioAssay (NCATS).

Values without a mark were called inactive. Records with an inconclusive call do not appear. The source made the active and inactive calls. Unless noted, the call rests on the fitted dose curve; in most records, active means well fitted curve in the direction sought with a large enough effect; inconclusive means small, poorly fitted or top-dose-only effect, or another doubt; inactive means no such curve, though single readings can be large; an effect the other way counts as inactive or inconclusive.

The target in assay [1] is Lysosomal acid glucosylceramidase (Homo sapiens) (UniProt P04062). In words: Glucocerebrosidase-p2 (AID 348; in the data active means potency below about 10 µM; further: potency means the concentration at half of the fitted maximal effect). The following applies: purified GBA, blue fluorogenic substrate, 40 min. In a few lines: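 Normal human glucocerebrosidase (0.2 nM) with blue fluorogenic substrate (80 uM final) in citrate/phosphate pH 5.9 with 10mM sodium taurocholate, 0.01% tween-20; 40 min RT, NaOH/glycine stop; fluorescence Ex 365/Em 440; AC50 from a titration from 0.6 nM upwards.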

The nature of assay [2]: AP1 Signaling Pathway (AID 357; active means well fitted curve in either direction with a large enough effect, not every such curve was filed as active; further: on the % scale 0 is the no-effect control and ±100 the full control effect). The following applies: ME-180 AP-1-bla reporter, EGF-induced, beta-lactamase ratio, 5 h; at 7.69 µM (top of the series) unless noted. In a few lines: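 Cells are seeded overnight, exposed to compound titrations and an EC50 level of EGF for 5 hours at 37 °C, then loaded with CCF4 dye for 2.5 hours. Beta-lactamase activity under the AP-1 element is read as a blue/green ratio.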

The nature of assay [3]: Stat Signaling Pathway (AID 446; active means well fitted curve in either direction with a large enough effect, not every such curve was filed as active;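 further: ME-180 cervical cancer cells given 40 pM IL-6 alongside compound; SIE-controlled beta-lactamase reporter measured as 460/530 nm FRET emission ratio; on the % scale 0 is the no-effect control and ±100 the full control effect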). The following applies: ME-180 SIE beta-lactamase reporter, IL-6 stimulated, 5 h; at 7.69 µM (top of the series) unless noted. In a few lines: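 Emission at 460 and 530 nm (excitation 405 nm) reports SIE-controlled beta-lactamase in ME-180 cells. Cells received compound with 40 pM IL-6 for 5 hrs at 37 C; data scaled between 300 pM IL-6 and 125 nM JAK-inhibitor controls.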

For assay [4], the target named is Glucocorticoid receptor (Homo sapiens) (UniProt P04150). As to the kind of experiment: GR-GFP Redistribution (AID 450;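 active means compounds whose dose series gives a full or clear partial fitted curve of increased nuclear translocation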; further: potency means the concentration at half of the fitted maximal effect). The following applies: U2OS GR-GFP nuclear translocation, laser cytometry, 2 h.
Assay [5] shares this target. In words: GR-EFC Redistribution (AID 451; calls by dose curve; further: potency means the concentration at half of the fitted maximal effect). The following applies: CHO-K1 GR-EFC translocation, beta-gal luminescence, 2 h. An outline of the steps: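 CHO-K1 cells expressing nuclear EA and GR-ED fragments of b-gal; compounds titrated up to 46 uM final, 2 h at 37 C. GR nuclear translocation read as complemented b-gal luminescence after 1 h RT detection.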
The target of assay [6] is Mitogen-activated protein kinase 10 (Mus musculus) (UniProt Q61831). In words: JNK3 AlphaScreen Assay (AID 530; active means well fitted curve in either direction with a large enough effect, not every such curve was filed as active;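 further: kinase came from lysate of stimulated human HepG2 cells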; further: potency means the concentration at half of the fitted maximal effect). The following applies: JNK3 lysate, c-Jun phosphorylation; series mostly up to 57.1 µM. In a few lines:
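HepG2 lysate (IL-1b/TNFa pre-activated) + biotin-GST-cJun 1-79 + anti-pSer73 cJun; cpd titration, 15 min RT; ATP 10 uM start; Tris pH 7.6, MgCl2, DTT, vanadate; beads in EDTA buffer; AlphaScreen.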

Assay [7] in a line: qHTS Assay for Identification of Small Molecule Agonists for Hypoxia Response Element Signaling Pathway (AID 914; active means well fitted activation curve with a large enough effect in the signal ratio, with a control signal flat, not every such curve was filed as active; the % refers to the signal ratio; further: potency means the concentration at half of the fitted maximal effect). The following applies: ME-180 (cervical carcinoma) HRE-bla reporter, beta-lactamase ratio, CoCl2, 17 h; activation: stronger effect = higher value. In a few lines: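 Positive modulation of EC50 CoCl2-induced hypoxia response element signaling is measured in ME-180 cells with a beta-lactamase reporter. Compounds are titrated, incubation runs 17 hours, and %Activity derives from the blue/green ratio.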
In general terms: In qHTS, concentration-response curves come from the screen itself.

In assay [8] the target is Dual specificity protein kinase CLK4 (Homo sapiens) (UniProt Q9HAZ1). As to the kind of experiment: qHTS Assay for Inhibitors of CDC-like Kinase 4 (Kinase-Glo Assay) (AID 1770). Further: nearly all actives have a fitted effect of over 65% in size. Further: potency means the concentration at half of the fitted maximal effect. The following applies: recombinant Clk4, Kinase-Glo ATP depletion luminescence; series mostly up to 66.7 µM. In a few lines: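 Readout: Kinase-Glo luminescence from ATP left after a 4.5 h room-temperature reaction of 25 nM Clk4 with 100 uM RS peptide and 1 uM ATP (final). Buffer: 25 mM Tris pH 7.5, 10 mM MgCl2.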

For assay [9] the target is unchanged. In words: qHTS Assay for Inhibitors of CDC-like Kinase 4 (ADP-Glo Assay) (AID 1771). Further: nearly all actives have a fitted effect of over 70% in size. Further: potency means the concentration at half of the fitted maximal effect. The following applies: recombinant CLK4, ADP-Glo luminescence; series mostly up to 80 µM. An outline of the steps: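 In this ADP-Glo format, 1 uM ATP and 100 uM RS peptide served as substrates for 25 nM Clk4 in Mg2+/EGTA/DTT/Triton buffer; reactions ran 1 hr at room temperature before luminescent ADP quantification.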

Assay [10] has the same target. As to the kind of experiment: qHTS Assay for Inhibitors of CDC-like Kinase 4 (ADP-FP Assay) (AID 1795). Further: nearly all actives have a fitted effect of over 60% in size. Further: potency means the concentration at half of the fitted maximal effect. The following applies: Transcreener ADP fluorescence polarization; series mostly up to 50 µM. An outline of the steps: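 FP readout: Orange Transcreener ADP2 tracer (4 nM) plus ADP antibody, read after 30 min at room temperature. Kinase step: 6.25 nM Clk4, 100 uM RS peptide, 1 uM ATP, pH 7.5, 1 h.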

The target in assay [11] is Ubiquitin carboxyl-terminal hydrolase 1 (Homo sapiens) (UniProt O94782). As to the kind of experiment: Inhibitors of USP1/UAF1: Pilot qHTS (AID 504865).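 Further: rhodamine fluorescence freed from ubiquitin-rhodamine substrate followed over time; top concentration of the series differs between compounds; on the % scale 0 is the no-effect control and ±100 the full control effect; nearly all actives have a fitted effect of over 35% in size.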 The following applies: purified USP1/UAF1, Ub-rhodamine cleavage fluorescence; series mostly up to 54.9 µM. In a few lines:
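1nM USP1/UAF1 + cpd, 15 min RT; start w/ Ub-Rho 150nM final; kinetic FL 480/540 nm, 6 reads q60 s. Buffer 50mM HEPES pH 7.8, 0.5mM EDTA, 1mM TCEP, 0.01% Tween-20, 0.1 mg/ml BSA.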

Assay [12] can be described thus: Primary qHTS for small molecule stabilizers of the endoplasmic reticulum resident proteome: Secreted ER Calcium Modulated Protein (SERCaMP) assay (AID 1508630). Further: on the % scale 0 is the no-effect control and ±100 the full control effect. The following applies: SH-SY5Y GLuc-SERCaMP (Gaussia luciferase released on ER calcium loss) secretion, thapsigargin, luminescence; series mostly up to 38.4 µM. In a few lines:
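The SH-SY5Y reporter protocol was run at 3 concentrations up to 38.3 uM (primary) or 11 concentrations (follow-up): 16 h compound, 100 nM thapsigargin for 4 h, then extracellular luciferase luminescence.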

For assay [13], the target named is Cytochrome P450 1A2 (Homo sapiens) (UniProt P05177). In words: p450-cyp1a2 (AID 410; calls by dose curve; further: potency means the concentration at half of the fitted maximal effect). The following applies: recombinant CYP1A2, luciferin-ME demethylation, luminescence; series mostly up to 57 µM. In a few lines: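 Read-out is luminescence from luciferin produced by CYP1A2 demethylation of Luciferin-ME (100uM, at Km). Detection reagent stopped the 60 min NADPH-dependent reaction; signals were normalized to 57 uM furafylline.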

The nature of assay [14]: NFAT Signaling Pathway (AID 444; active means well fitted curve in either direction with a large enough effect, not every such curve was filed as active;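 further: carbachol stimulus at about its EC50 of 1 µM final; on the % scale 0 is the no-effect control and ±100 the full control effect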). The following applies: Jurkat NFAT-bla M1, carbachol, beta-lactamase ratio, 5 h; at 7.69 µM (top of the series) unless noted. In a few lines: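 Jurkat cells with NFAT-driven β-lactamase reporter and co-expressed M1 receptor, stimulated with carbachol (final 1 uM, ~EC50), compound titration, 5 h at 37 °C. CCF4 loaded 1 h at RT; 460/530 nm ratio gave %activity and AC50.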

The target of assay [15] is Cytochrome P450 3A4 (Homo sapiens) (UniProt P08684). As to the kind of experiment: qHTS Assay for Activators of Cytochrome P450 3A4 (AID 885). Further: nearly all actives have a fitted effect of over 65% in size. The following applies: recombinant CYP3A4, Luciferin-PPXE luminescence, 60 min; series mostly up to 57.1 µM. An outline of the steps:
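Activators are scored by enhanced luminescence from CYP3A4 conversion of luciferin-PPXE (25uM, equal to KM) to luciferin, after 60 min at RT with an NADPH-regenerating system.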

Assay [16] deals with 3',5'-cyclic-AMP phosphodiesterase 4B (Homo sapiens) (UniProt Q07343). In words: qHTS Assay for Inhibitors of PDE-IV (AID 607; active means well fitted activation curve with a large enough effect in the main read-out, with a control signal flat, not every such curve was filed as active; further: % of control where 0% means no effect). The following applies: HEK293 ACTOne CNG channel cells, membrane potential fluorescence; series mostly up to 22.9 µM. An outline of the steps: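 The readout is membrane depolarisation from a cAMP-sensing CNG channel, detected with a potential dye at ex 535/em 590. Cells were HEK293-derived (endogenous PDE-IV) at 1000 cells/well, titrated up to 22.9 uM final.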

Assay [17] deals with Cytochrome P450 3A4 (Homo sapiens) (UniProt P08684). In words: qHTS Assay for Inhibitors and Substrates of Cytochrome P450 3A4 (AID 884). Further: potency means the concentration at half of the fitted maximal effect; nearly all actives have a fitted effect of over 50% in size. The following applies: recombinant CYP3A4, Luciferin-PPXE luminescence; series mostly up to 57.1 µM. In a few lines: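 Luminescent readout of luciferin produced by CYP3A4 (20 nM) dealkylation of Luciferin-PPXE, 25 uM (its KM). NADPH-driven reaction ran 60 min at RT after 10 min compound preincubation; data scaled to 57 uM ketoconazole as 100% inhibition.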

Assay [18] deals with Cytochrome P450 2D6 (Homo sapiens) (UniProt P10635). In words: qHTS Assay for Inhibitors and Substrates of Cytochrome P450 2D6 (AID 891). Further: potency means the concentration at half of the fitted maximal effect; nearly all actives have a fitted effect of over 60% in size. The following applies: recombinant CYP2D6, luciferin-ME EGE luminescence; series mostly up to 57.1 µM. In a few lines: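 Luminescent read-out of luciferin formed by 5 nM human CYP2D6 demethylating 30 uM Luciferin-ME EGE (Km level) over 60 min at room temperature after NADPH regeneration addition. Data normalized to full inhibition by 1.43 uM quinidine.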
Chain of Cytochrome P450 2D6 (Homo sapiens) (P10635 whole entry, looked up): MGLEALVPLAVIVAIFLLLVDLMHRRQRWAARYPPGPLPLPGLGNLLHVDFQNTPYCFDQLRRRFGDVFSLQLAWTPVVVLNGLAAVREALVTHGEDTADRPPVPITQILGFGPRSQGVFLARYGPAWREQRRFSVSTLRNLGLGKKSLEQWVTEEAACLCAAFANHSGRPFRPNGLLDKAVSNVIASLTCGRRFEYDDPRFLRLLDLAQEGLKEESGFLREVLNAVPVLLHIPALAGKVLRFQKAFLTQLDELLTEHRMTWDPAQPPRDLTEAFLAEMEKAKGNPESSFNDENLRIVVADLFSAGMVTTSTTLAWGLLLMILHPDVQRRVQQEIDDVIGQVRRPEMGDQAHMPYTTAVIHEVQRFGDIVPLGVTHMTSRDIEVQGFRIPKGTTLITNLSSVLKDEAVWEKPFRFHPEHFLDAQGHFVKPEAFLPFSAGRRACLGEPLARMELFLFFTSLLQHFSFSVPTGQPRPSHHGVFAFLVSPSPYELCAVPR

Chain of Glucocorticoid receptor (Homo sapiens) (P04150 whole entry, looked up, the tested form may be a part): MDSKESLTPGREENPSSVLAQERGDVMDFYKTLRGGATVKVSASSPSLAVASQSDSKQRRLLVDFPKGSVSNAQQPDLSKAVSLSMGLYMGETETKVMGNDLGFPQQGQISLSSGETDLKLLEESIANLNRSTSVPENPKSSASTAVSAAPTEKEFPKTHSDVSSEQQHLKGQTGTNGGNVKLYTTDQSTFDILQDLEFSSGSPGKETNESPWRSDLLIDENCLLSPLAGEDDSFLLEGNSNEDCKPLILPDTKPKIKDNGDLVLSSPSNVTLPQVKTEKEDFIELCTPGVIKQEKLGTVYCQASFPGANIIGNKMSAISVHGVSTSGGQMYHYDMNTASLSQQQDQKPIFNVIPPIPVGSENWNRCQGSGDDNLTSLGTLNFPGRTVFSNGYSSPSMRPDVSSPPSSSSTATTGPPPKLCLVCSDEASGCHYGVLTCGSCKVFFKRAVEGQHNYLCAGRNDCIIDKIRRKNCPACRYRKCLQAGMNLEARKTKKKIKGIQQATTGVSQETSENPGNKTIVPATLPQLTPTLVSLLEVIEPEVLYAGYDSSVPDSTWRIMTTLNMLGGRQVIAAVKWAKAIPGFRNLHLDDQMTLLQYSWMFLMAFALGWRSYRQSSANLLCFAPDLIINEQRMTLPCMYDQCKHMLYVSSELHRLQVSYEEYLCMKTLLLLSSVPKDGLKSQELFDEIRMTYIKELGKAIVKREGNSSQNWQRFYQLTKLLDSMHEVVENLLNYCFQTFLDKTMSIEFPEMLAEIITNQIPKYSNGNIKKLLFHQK
Chain of Ubiquitin carboxyl-terminal hydrolase 1 (Homo sapiens) (O94782 whole entry, looked up): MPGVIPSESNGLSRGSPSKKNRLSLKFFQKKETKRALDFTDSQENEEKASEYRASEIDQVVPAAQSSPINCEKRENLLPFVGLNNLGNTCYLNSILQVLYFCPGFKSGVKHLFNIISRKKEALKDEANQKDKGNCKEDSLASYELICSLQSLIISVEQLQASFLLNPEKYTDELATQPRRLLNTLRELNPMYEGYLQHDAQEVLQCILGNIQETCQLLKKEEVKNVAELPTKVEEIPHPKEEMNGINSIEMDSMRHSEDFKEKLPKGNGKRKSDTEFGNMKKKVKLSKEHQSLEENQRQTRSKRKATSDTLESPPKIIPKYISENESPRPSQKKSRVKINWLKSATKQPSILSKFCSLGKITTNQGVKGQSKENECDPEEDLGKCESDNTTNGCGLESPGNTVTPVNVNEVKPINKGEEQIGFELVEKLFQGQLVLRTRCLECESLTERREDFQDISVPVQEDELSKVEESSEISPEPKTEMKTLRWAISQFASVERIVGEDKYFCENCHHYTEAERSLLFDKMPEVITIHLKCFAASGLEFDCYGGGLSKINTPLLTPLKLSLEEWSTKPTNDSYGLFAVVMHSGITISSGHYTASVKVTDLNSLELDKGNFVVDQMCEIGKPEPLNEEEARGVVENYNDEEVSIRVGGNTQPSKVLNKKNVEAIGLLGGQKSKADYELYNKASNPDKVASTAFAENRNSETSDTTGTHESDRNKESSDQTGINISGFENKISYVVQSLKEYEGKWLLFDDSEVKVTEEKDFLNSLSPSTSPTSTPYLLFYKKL
Chain of Lysosomal acid glucosylceramidase (Homo sapiens) (P04062 whole entry, looked up): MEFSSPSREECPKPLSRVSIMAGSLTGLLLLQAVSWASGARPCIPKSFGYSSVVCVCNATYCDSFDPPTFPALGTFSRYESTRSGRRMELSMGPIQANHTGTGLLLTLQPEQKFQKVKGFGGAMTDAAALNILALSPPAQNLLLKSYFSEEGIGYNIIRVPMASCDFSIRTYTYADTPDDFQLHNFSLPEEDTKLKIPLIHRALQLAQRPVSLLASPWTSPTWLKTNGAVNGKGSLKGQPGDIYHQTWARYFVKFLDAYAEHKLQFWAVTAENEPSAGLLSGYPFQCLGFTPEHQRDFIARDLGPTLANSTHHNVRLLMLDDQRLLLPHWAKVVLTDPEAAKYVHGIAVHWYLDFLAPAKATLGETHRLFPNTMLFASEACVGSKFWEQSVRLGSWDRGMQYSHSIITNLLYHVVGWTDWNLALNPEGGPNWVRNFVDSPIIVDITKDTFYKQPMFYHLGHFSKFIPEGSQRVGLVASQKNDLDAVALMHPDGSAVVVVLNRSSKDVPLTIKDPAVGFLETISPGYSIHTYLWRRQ
Chain of Cytochrome P450 3A4 (Homo sapiens) (P08684 whole entry, looked up): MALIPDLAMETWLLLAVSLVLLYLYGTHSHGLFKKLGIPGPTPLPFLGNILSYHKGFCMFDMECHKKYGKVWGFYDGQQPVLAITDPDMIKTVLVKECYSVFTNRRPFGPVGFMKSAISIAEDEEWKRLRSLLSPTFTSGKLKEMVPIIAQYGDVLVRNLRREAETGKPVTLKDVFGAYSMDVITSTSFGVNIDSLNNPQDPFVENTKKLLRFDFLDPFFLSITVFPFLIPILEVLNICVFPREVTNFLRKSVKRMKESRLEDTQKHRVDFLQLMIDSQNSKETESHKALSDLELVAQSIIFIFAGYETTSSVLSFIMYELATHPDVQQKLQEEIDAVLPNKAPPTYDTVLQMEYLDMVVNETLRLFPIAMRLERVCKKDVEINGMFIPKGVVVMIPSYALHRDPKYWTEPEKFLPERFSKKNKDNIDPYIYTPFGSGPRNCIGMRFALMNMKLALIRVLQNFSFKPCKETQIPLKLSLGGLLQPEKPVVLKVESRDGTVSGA
Chain of Dual specificity protein kinase CLK4 (Homo sapiens) (Q9HAZ1 whole entry, looked up): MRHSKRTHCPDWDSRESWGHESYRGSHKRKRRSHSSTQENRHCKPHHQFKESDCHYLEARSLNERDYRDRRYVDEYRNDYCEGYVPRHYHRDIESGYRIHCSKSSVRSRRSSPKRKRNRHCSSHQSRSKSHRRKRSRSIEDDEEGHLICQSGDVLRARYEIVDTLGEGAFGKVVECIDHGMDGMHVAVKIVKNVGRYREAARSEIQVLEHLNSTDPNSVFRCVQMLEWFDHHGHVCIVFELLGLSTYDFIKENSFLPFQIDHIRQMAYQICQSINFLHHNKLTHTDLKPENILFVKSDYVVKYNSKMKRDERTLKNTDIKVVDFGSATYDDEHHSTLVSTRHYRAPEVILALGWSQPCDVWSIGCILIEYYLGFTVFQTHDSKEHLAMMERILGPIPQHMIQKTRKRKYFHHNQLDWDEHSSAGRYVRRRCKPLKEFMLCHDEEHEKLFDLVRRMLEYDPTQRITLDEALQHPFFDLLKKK
Chain of Cytochrome P450 1A2 (Homo sapiens) (P05177 whole entry, looked up): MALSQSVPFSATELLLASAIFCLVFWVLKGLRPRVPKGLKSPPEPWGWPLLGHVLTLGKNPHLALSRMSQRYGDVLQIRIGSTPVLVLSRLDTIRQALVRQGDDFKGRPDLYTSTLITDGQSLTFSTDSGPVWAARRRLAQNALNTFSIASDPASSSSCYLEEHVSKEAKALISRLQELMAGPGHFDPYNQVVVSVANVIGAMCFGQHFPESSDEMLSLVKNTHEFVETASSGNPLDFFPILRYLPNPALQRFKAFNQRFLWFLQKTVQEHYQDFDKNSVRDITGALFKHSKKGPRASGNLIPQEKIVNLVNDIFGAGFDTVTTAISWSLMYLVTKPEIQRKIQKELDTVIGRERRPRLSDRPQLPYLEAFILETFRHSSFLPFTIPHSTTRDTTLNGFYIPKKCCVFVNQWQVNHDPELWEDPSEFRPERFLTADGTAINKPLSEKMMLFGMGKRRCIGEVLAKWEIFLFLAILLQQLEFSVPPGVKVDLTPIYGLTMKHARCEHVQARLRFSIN
Chain of 3',5'-cyclic-AMP phosphodiesterase 4B (Homo sapiens) (Q07343 whole entry, looked up): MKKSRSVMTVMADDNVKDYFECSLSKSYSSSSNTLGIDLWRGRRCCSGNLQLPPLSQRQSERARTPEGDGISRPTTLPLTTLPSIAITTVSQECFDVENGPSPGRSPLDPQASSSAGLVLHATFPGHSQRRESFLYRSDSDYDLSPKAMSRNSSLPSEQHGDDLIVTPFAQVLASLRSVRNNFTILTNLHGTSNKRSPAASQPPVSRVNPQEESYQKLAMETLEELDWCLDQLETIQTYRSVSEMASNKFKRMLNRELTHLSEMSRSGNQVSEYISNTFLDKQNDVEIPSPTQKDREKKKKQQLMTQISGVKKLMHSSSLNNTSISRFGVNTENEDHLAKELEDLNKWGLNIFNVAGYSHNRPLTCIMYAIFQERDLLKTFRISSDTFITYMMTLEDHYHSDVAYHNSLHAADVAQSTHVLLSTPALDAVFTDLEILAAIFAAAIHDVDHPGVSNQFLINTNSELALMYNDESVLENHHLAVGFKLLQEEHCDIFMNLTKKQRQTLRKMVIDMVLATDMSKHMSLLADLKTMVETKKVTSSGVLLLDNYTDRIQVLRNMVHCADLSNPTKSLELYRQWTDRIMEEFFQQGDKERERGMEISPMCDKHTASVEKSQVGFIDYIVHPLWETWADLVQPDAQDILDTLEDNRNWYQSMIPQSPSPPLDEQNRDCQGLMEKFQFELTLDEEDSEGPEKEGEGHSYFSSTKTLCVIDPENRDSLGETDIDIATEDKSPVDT

Regarding `CCNc1ncc2nc(-c3ccc(OC)cc3)c(=O)n(CCc3ccccc3)c2n1`, the Potency in [1] is more than 11.4 µM; in assay [4] it was more than 9.22 µM; in assay [5], more than 46 µM; in assay [7], 0.501 µM (active). Besides, the activity change, negative = inhibition in assay [2] was 107% [activator] (active). The activity, negative = inhibition in assay [3] is 122% [activator] (active). Besides, the Potency result in assay [6], in assay [8], in assay [9], in [10] and in [11] was “inactive” each time. The outcome in assay [12] was inactive.
`Cn1c(=O)c(CCc2ccccc2)nc2cnc(Nc3ccccc3)nc21`: the Potency in [1] is more than 11.4 µM; in [13], 1.26 µM (active); in assay [4], more than 9.22 µM; in assay [5], more than 46 µM. The activity change, negative = inhibition in [14] is 1.9%. For the same compound, the activity, negative = inhibition in assay [3] is -11.6%. Moreover, the Potency entry in [6], in assay [15], in assay [8], in assay [9], in assay [10] and in [11] was “inactive” throughout. The outcome in [12] was inactive.
For the compound `COc1cccc(Cn2c(=O)c(-c3cccs3)nc3cnc(N4CCNCC4)nc32)c1`, the Potency was more than 11.4 µM in assay [1]; 15.8 µM (active) in [13]; more than 9.22 µM in assay [4]; more than 46 µM in [5]; 3.98 µM [activator] (active) in assay [6]. Also, in [3], the activity, negative = inhibition was 114% [activator] (active). Also, the Potency result in assay [16], in [15], in assay [8], in [9], in assay [10] and in [11] was “inactive” each time. For the same compound, the outcome in [12] was inactive.
Take `COc1ccccc1CNc1ncnc2ccc(-c3ccc4c(c3)OCO4)cc12`: the Potency in [1] is more than 11.4 µM; in assay [13], 0.794 µM (active); in assay [4], more than 46 µM; in assay [5], more than 46 µM; in assay [17] it was 1.26 µM (active); in assay [18] it was 0.794 µM (active). The Potency is 0.0794 µM (active) in assay [8], 0.158 µM (active) in assay [9] and 0.0251 µM (active) in [10]. Besides, the activity change, negative = inhibition in [14] was -26.5%. Further, the activity, negative = inhibition in [3] is -7.21%. Also, the Potency result in assay [6], in [15] and in [11] was “inactive” each time. Besides, the result in [12] was inactive.
As for `COc1ccc(Oc2ncc3nc(-c4ccc(F)cc4)c(=O)n(C4CC4)c3n2)cc1`, the Potency in [1] is more than 11.4 µM; in assay [4], more than 9.22 µM; in assay [5], more than 46 µM. Moreover, the activity change, negative = inhibition in assay [2] was 0.828%. Moreover, the Potency entry in assay [6], in [16], in [8], in [9], in [10] and in assay [11] was “inactive” each time. Also, the result in assay [12] was inactive.
As to `CCNc1ncc2nc(CCc3ccccc3)c(=O)n(Cc3ccc(F)cc3)c2n1`, the Potency in assay [1] is more than 11.4 µM; in assay [13], 3.16 µM (active); in assay [4], more than 9.22 µM; in assay [5], more than 46 µM; in [17], 2.51 µM (active). The activity change, negative = inhibition in [14] was 20.5%. In assay [3], the activity, negative = inhibition is 26.2%. For the same compound, the Potency result in assay [6], in assay [15], in assay [8], in [9], in [10] and in [11] was “inactive” in each case. In addition, in assay [12], the outcome was inactive.
